Bioassay records deposited in PubChem BioAssay by National Center for Advancing Translational Sciences (NCATS).
PTAP TSG101 blk: blocks PTAP/TSG101 interaction to inhibit HIV-1 budding. Potency, µM (highest dose often 115 µM), without a hit: top-dose activity change, negative = inhibition, actives largely listed as inhibitors. AID 493005. 340,000 tested, under 10 active. Q99816. Fluorescence polarization, FITC-PTAP peptide / Tsg101 binding; active = well fitted inhibition curve with a large enough effect in the main read-out, with a control signal flat, not every such curve was filed as active; inconclusive = small, poorly fitted or top-dose-only effect, or effect the other way, or a change in a side signal; inactive = no such curve, though single readings can be large or run the other way; note: % of control where 0% means no effect
Target sequence (Q99816 whole entry, looked up): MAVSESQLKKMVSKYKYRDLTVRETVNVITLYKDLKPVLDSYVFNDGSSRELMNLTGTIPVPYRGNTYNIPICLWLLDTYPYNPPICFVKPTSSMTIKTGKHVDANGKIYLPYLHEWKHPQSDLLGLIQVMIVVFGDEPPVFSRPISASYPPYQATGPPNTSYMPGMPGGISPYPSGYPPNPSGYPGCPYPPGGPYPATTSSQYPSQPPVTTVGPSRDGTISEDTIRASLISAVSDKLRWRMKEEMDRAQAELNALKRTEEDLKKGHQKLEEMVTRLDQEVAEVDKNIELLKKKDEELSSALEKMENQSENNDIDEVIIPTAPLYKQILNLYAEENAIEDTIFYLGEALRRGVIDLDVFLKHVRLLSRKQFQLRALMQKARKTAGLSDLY
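FP read-out: FITC-PTAP peptide, 50 nM final, binding Tsg101 binding domain, 10 uM final; 20 min, r.t.; 10 mM HEPES pH 7.5, 0.15 M NaCl, 0.01% Tween 20, 3 mM EDTA, 0.1 mM TCEP.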
Eya2 inh: inhibitors of human Eya2 phosphatase activity; O00167; recombinant Eya2, OMFP fluorescence dephosphorylation (OMFP is methylfluorescein phosphate); Potency, µM (highest dose often 76.9 µM), for the others: at the top dose activity, negative = inhibition, most hits filed as inhibitors; 0.006% of 330,000 active; AID 488837; note: % is set by controls: 0 for no effect and ±100 for the full control effect
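Eya2 (0.2 uM) preincubated 10 min at ambient with compound, then OMFP substrate added at 50 uM; 10 min reaction in 50 mM HEPES pH 7.5, 50 mM NaCl, 5 uM MgCl2, 0.05% BSA, 1 mM DTT. Fluorescence read at Ex 485/Em 525 nm.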
12-LOX inh: blocks human arachidonate 12S-lipoxygenase. P18054. purified 12hLO, xylenol orange hydroperoxide absorbance. Potency, µM (titrated, usually from 108 µM), without a hit: at the highest dose activity change, negative = inhibition, actives largely listed as inhibitors. 1.1% of 580,000 active; note: % is set by controls: 0 for no effect and ±100 for the full control effect
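Purified human 12hLO (150 nM final) in 25 mM Hepes, 0.01% Triton X-100, pH 7.0 was preincubated 15 min at room temperature with compound. Then 40 uM arachidonic acid was added, 30 min. Hydroperoxide was read by Fe-XO absorbance ratio 573/405 nm.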
USP2a inh: inhibitors of human ubiquitin-specific protease USP2a; O75604; USP2 core, Ub-CHOP2 coupled fluorogenic reporter, 485/531; Potency, µM (doses to about 38.3 µM), without a hit: at the top dose activity change, negative = inhibition, most hits filed as inhibitors; 0.01% of 330,000 active;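 note: plate controls were DMSO wells for no effect and full inhibition by NEM control for full effect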
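Deubiquitinase activity read as fluorescence (485/531 nm) after Ub-CHOP2 cleavage activates the enterokinase reporter on its substrate; USP2 core 10nM, Ub-CHOP2 and substrate 25nM each, 30min compound preincubation then 60min RT; data normalized to NEM, curves fitted.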
An asterisk follows results filed as active; ? = inconclusive; . = no result shown; ! = a repeat was not active; [ ] = another dose, or the depositor's remark. This is a sample that favours compounds with a hit; in the whole collection about 1.1% have one here. Unless noted, calls come from the whole dose curve; as a rule, active = well fitted curve in the direction sought with a large enough effect; inconclusive = small, poorly fitted or top-dose-only effect, or another doubt; inactive = no such curve, though single readings can be large; an effect the other way counts as inactive or inconclusive. Potency is the fitted concentration of half-maximal effect.

SMILES | PTAP TSG101 blk | Eya2 inh | 12-LOX inh | USP2a inh
Oc1ccc(C(=S)N2CCN(c3cccc(Cl)c3)CC2)cc1 | -2% | -1% | ? | 0%
CCOC(=O)c1c(NC(=O)Cn2nnc(-c3ccccc3)n2)sc(CC)c1C | . | . | 13µM* | .
CCN1CCN(c2nc3ccccc3nc2C(C#N)S(=O)(=O)c2cccc(C)c2)CC1 (stereo unspecified) | . | . | 14µM* | .
CC(C)(CO)C(O)C(=O)NCCCS(=O)(=O)O (stereo unspecified) | . | . | -26% | .
CCc1cccc(NC(=O)CSc2nc3c(=O)[nH]cnc3n2CC)c1 | . | . | -11% | .
Brc1ccc(C2=NOC(c3cccs3)C2)cc1 (stereo unspecified) | . | . | 10% | .
Cc1ccc(S(=O)(=O)Nc2ccc3c(c2)CN(CCc2ccc(F)cc2)C(=O)C(C)O3)cc1F (stereo unspecified) | . | . | 28µM* | .
CC(C)Cn1c(SCc2noc(-c3ccccc3Cl)n2)nnc1N1CCOCC1 | . | . | 6% | .
O=S(=O)(c1ccc(=S)[nH]c1)N1CCN(Cc2ccccc2)CC1 | -1% | -11% | 40µM* | 2%
Cc1cccc(/C=N/n2c(-c3ccccc3)n[nH]c2=S)c1O | -1% | -12% | 4.5µM* | -1%
Cc1cccc(OCCCCn2c(C3CC(=O)N(c4ccc(C)cc4C)C3)nc3ccccc32)c1 (stereo unspecified) | . | . | 18µM* | .
S=C(Nc1ccc(Oc2ccccc2)cc1)NC1CCCCC1 | -1% | 1% | ? | 1%
COCCN(CCOC)Cc1cc(=O)oc2cc(C)c(Cl)cc12 | . | . | 45µM* | .
Cc1ccc(S(=O)(=O)/N=C2/NC(=O)/C(=C\c3cc(Br)cc(Br)c3O)S2)cc1 | 20% | ? | . | -22%
CCn1c(/C=C/c2ccc(O)cc2)nc2ccccc2c1=O | -3% | -11% | 0% | 1%
NC(=O)COC(=O)c1cc(-c2ccco2)nc2ccccc12 | -1% | -10% | 28µM* | 0%
OC(CNCc1ccco1)Cn1c2ccc(Br)cc2c2cc(Br)ccc21 (stereo unspecified) | -2% | -3% | 6.3µM* | 2%
CCCSc1nnc(N2C(=O)C(O)=C(C(=O)c3ccco3)C2c2ccccc2F)s1 (stereo unspecified) | -3% | -4% | 40µM* | 3%
CS(=O)(=O)N1CC2(CCN(CC3CCCCC3)CC2)Cc2ccccc21 | . | . | 8%[6.33 µM] | .
CN1CCCN(S(=O)(=O)c2ccc(Cl)cc2)c2ccccc21 | . | . | -25% | .
c1cc(OCc2nc(-c3cccs3)no2)cc(-n2cnnn2)c1 | . | . | -11% | .
O=C(NC(=S)Nc1ccccc1N1CCN(C(=O)c2ccccc2)CC1)c1cccs1 | -4% | -9% | 16µM* | 0%
CC/C=C\CCCCCCCCCCOC(C)=O | . | . | 1%[176 µM] | .
Cn1nc(C(=O)NC23CC4CC(CC(C4)C2)C3)c2ccccc2c1=O | . | . | 1% | .
C/C(=N\NC(=S)NC1CCCCC1)c1ccc(O)cc1 | -5% | -12% | ? | 1%
SMILES | PTAP TSG101 blk | Eya2 inh | 12-LOX inh | USP2a inh
O=C1c2c(nc(COc3ccc(Cl)cc3)n2Cc2ccccc2)NCCN1CCOc1ccccc1 | . | . | 57% | .
O=C(NCCN1CCC(n2c(=O)[nH]c3ccccc32)CC1)c1ccc(F)cc1 | . | . | 35µM* | .
CC[C@]12c3[nH]c4ccc(OC)cc4c3CCN1C(=O)C(CC(=O)NCC13CC4CC(CC(C4)C1)C3)C[C@@H]2C(=O)N1CCN(C(=O)C2CC2)CC1 (stereo partly specified) | -7% | 2% | 0% | 1%
CCn1c(CSc2nc3ccccc3s2)n[nH]c1=S | -3% | 21% | 32µM* | -2%
CCC(C)c1ccc(NC(=S)NCCn2cc(Cl)cn2)cc1 (stereo unspecified) | 3% | -1% | 35µM* | 2%
Cc1c(C#N)c(O)[nH]c(=O)c1N=Nc1ccc(S(N)(=O)=O)cc1 | -5% | -33% | 40µM* | -4%
Cc1ccc(C)c(S(=O)(=O)N2CCN(Cn3ncc4ccccc4c3=O)CC2)c1 | . | . | 10% | .
CC1Sc2ccc(C(=O)NCc3ccccn3)cc2NC1=O (stereo unspecified) | 5% | 19% | -23% | -2%
CN1CC(=O)N(c2ccccc2)Cc2c1ncnc2N1CCc2ccccc2C1 | . | . | 32µM* | .
CC[n+]1c(C)cc(C)n1-c1ccccc1 | -4% | -5% | 40µM* | -2%
Cn1cc(CN2C[C@@H](F)[C@@H](OCc3nc4ccc(C#N)cc4[nH]3)C2)c2ccccc21 | . | . | 22%[176 µM] | .
COCC(=O)N(C)[C@H]1C[C@H]2c3cc(-c4ccccc4)ccc3CCN2C(=O)[C@H]1[C@H](C)O | -8% | . | 4% | .
O=C(/C=C/c1cccc(O)c1)c1ccc(F)cc1 | . | . | 45µM* | .
COCCNc1ncc(-c2cccc(OC)c2)c2c1OCC2 | . | . | -1%[176 µM] | .
CC(C[N+](C)(C)C)OC(=O)c1ccc2c(c1)OCO2 (stereo unspecified) | . | . | 25µM* | .
CN(C)/C=C/C(=O)c1cnc(-c2ccccc2Cl)s1 | -4% | 4% | 8.9µM* | 14%
O=C(O)Cn1cc(C(=S)N2CCCCC2)c2ccccc21 | -6% | 6% | 40µM* | 4%
Cc1ccccc1C(=O)N1CCC(c2nn(-c3ccccc3)c(=O)[nH]2)CC1 | . | . | 35% | .
Cc1ccsc1CN1CCC(Oc2ccccc2-c2nc(-c3ccncc3)no2)C1 (stereo unspecified) | . | . | 45% | .
CC1CCCN(c2nc(-c3ccccn3)nc3ccccc23)C1 (stereo unspecified) | . | . | -1% | .
CCc1nc2c(OCC(=O)c3ccc(Cl)cc3Cl)cccn2c1N(C=O)Cc1ccccc1 | . | . | 14µM* | .
CN1CCN(C(c2ccc(Cl)cc2)c2cc(Cl)c3cccnc3c2O)CC1 (stereo unspecified) | -7% | -1% | 10µM* | -12%
Cc1oc(C(O)c2ccccc2)nc1C(=O)Nc1ccc2[nH]ccc2c1 (stereo unspecified) | . | . | -10%[176 µM] | .
CC(C)c1cccc(-c2csc(C(O)c3ccco3)n2)c1 (stereo unspecified) | . | . | 14µM* | .
COCCn1c(N2CCCC(C)C2)nc2c1c(=O)[nH]c(=O)n2C (stereo unspecified) | . | . | 32% | .
SMILES | PTAP TSG101 blk | Eya2 inh | 12-LOX inh | USP2a inh
N#C/C(=C(/O)CCl)c1nc2c(s1)CCc1ccccc1-2 | 1% | -12% | 16µM* | 1%
CCn1c(CN2c3ccccc3Sc3ccccc32)n[nH]c1=S | -2% | -15% | 8.9µM* | -5%
O=c1cc(CSc2nnnn2-c2ccccc2)[nH]c2[nH]n(-c3ccccc3)c(=O)c12 | -1% | -22% | 0% | 3%
Cc1ccccc1-c1cc2nc(-c3ccc([N+](=O)[O-])cc3)cc(=O)n2[nH]1 | -4% | -6% | ? | 1%
FC(F)(F)c1ccc(=S)[nH]c1 | . | . | 5µM* | .
COc1ccc(-c2noc([C@@H]3C[C@@H](O)CN3Cc3ccc(CO)o3)n2)cc1 | . | . | 45µM* | .
O=C1/C(=C\c2ccc(Br)o2)Cc2ccccc21 | 0% | -5% | ? | 3%
CN(C)CC1(O)CCCN(Cc2cc3ccccc3n2C)C1 (stereo unspecified) | . | . | 33% | .
C=C(C)COc1ccc2c(C)c(CC(=O)NCc3ccc4c(c3)OCO4)c(=O)oc2c1 | . | . | 6% | .
Clc1ccc(CSc2nc3ncccc3[nH]2)c(Cl)c1 | . | . | 4% | .
CC(C)NC(=O)/C(C#N)=C/c1ccc(C(=O)O)cc1 | . | . | 22µM* | .
O=C(Nc1nccs1)[C@@H]1C[C@@H](c2cccc(C(F)(F)F)c2)N(CC2CCOCC2)C1 | . | . | 38%[176 µM] | .
Cc1cc(C)c(NC(=S)NC(=O)c2ccc(-c3ccccc3)cc2)c(C)c1 | -1% | 8% | 22µM* | 4%
